Experimental data published in PubChem BioAssay (NCATS).
Results filed as inconclusive are left out. Values without a mark were called inactive. The source made the active and inactive calls. Calls follow the shape of the full dose curve; tested in HEK293 reporter line.

Experiment: qHTS for Inhibitors of the Functional Ribonucleoprotein Complex (vRNP) of Lassa (LASV) Arenavirus: Viability assay - alamar blue signal for LASV Primary Screen (AID 1347083); also: nearly all actives have a fitted effect of over 80% in size
Settings: cell viability, alamar blue fluorescence (LASV minigenome counter-screen); series mostly up to 57.5 µM; activity change, negative = reduced viability: at the top concentration
% is scaled to controls: 0 for no effect and ±100 for the full control effect.

Structure (SMILES)	activity change, negative = reduced viability	Potency
COc1ccc(C(Cl)=C(c2ccc(OC)cc2)c2ccc(OC)cc2)cc1	5.87%	–
NCc1ccccc1Sc1ccccc1CO	9.85%	–
O=C(CCCN1CCN(c2ccccn2)CC1)c1ccc(F)cc1	25.9%	–
CCN1CCN(c2cc(-c3ccc(F)cc3)c3c(n2)CCCCCC3)CC1	16.8% [at 24.7 µM]	–
O=C1OC(c2ccc(O)cc2)(c2ccc(O)cc2)c2ccccc21	32.4%	–
Clc1ccccc1-c1nc(-c2ccncc2)no1	0.393%	–
NCCNC(=O)c1ccc(Cl)cn1	9.05%	–
Oc1ccc(Cl)cc1Sc1cc(Cl)ccc1O	-4.77%	–
CCOC(=O)c1c(N)sc2c1CCN(Cc1ccccc1)C2	-1.09%	–
OC[C@H]1O[C@@H](O[C@@H]2[C@@H](CO)O[C@](O)(CO)[C@H]2O)[C@H](O)[C@@H](O)[C@H]1O	14.3%	–
C[N+]12CCC(CC1)C(OC(=O)C(O)(c1ccccc1)c1ccccc1)C2 (stereo not drawn)	1.96%	–
COC1=C(OC)C(=O)C(CCCCCCCCCCO)=C(C)C1=O	-6.13%	–
O=C1NCN(c2ccccc2)C12CCN(CCCC(c1ccc(F)cc1)c1ccc(F)cc1)CC2	1.75%	–
Cc1ccc(Cl)c(OCC(O)CNC(C)(C)C)c1 (stereo not drawn)	-7.7%	–
Cc1c(Cn2ccnc2)c2ccccc2n1CCC(=O)O	5.01%	–
Clc1ccc(Cn2c(CN3CCCC3)nc3ccccc32)cc1	–	inactive
COc1cc2c(cc1OC)-c1cc(=Nc3c(C)cc(C)cc3C)n(C)c(=O)n1CC2	–	inactive
CCCC(=O)O[C@]1(C(=O)CCl)[C@@H](C)C[C@H]2[C@@H]3CCC4=CC(=O)C=C[C@]4(C)[C@@]3(F)C(=O)C[C@@]21C	2.11%	–
